In PubChem BioAssay (NCATS):
Inconclusive results are not listed. The source made the active and inactive calls. Calls come from the whole dose curve; as a rule, active = well fitted inhibition curve with a large enough effect; inconclusive = small, poorly fitted or top-dose-only effect; inactive = no such curve, though single readings can be large or run the other way.

Assay: Confirmatory qHTS for small molecule stabilizers of the endoplasmic reticulum resident proteome: Secreted ER Calcium Modulated Protein (SERCaMP) assay (AID 1508628); note: nearly all actives have a fitted effect of over 40% in size
Details: SERCaMP secreted luciferase ER calcium/proteostasis reporter; series mostly up to 76.3 µM; activity change, negative = decrease: at the top concentration
Source text: Assay Provider: Brandon K. Harvey Ph.D.
National Institute on Drug Abuse, National Institutes of Health, Baltimore, MD
Endoplasmic reticulum (ER) dysregulation is associated with human pathologies including neurodegenerative, cardiovascular, muscular, and diabetic conditions. Maintenance of ER calcium is critical for functions of the ER and its depletion can lead to loss of ER resident proteins, in a process termed exodosis. Therapeutic compounds capable of attenuating the redistribution of ER proteins under pathological conditions may slow or stop disease progression. To identify such compounds, we performed a quantitative high-throughput screen (qHTS) using the SERCaMP assay, which monitors secretion of ER resident proteins triggered by calcium depletion.
SERCaMP was initially developed as a reporter of ER calcium homeostasis using a Gaussia luciferase with a modified signal peptide and carboxy-terminus (GLuc-SERCaMP), modifications that confer secretion of the reporter in response to ER calcium depletion (Henderson et al., 2014). The assay was used to screen 9,501 compounds, including a collection of drugs approved by the FDA (US), EMA (EU), NHI (Japan), and HC (Canada) regulatory agencies (Huang et al., 2011). Since the SERCaMP reporter reflects the exodosis phenomenon (Trychta et al., 2018a), compounds identified in the screen have the potential to prevent exodosis by different mechanisms such as stabilizing ER calcium or augmenting ERS retrieval.
1. Henderson, M.J., Wires, E.S., Trychta, K.A., Richie, C.T., and Harvey, B.K. (2014). SERCaMP: a carboxy-terminal protein modification that enables monitoring of ER calcium homeostasis. Mol Biol Cell 25, 2828-2839.
2. Huang, R., Southall, N., Wang, Y., Yasgar, A., Shinn, P., Jadhav, A., Nguyen, D.T., and Austin, C.P. (2011). The NCGC pharmaceutical collection: a comprehensive resource of clinically approved drugs enabling repurposing and chemical genomics. Sci Transl Med 3, 80ps16.
3. Trychta, K.A., Back, S., Henderson, M.J., and Harvey, B.K. (2018a). KDEL Receptors Are Differentially Regulated to Maintain the ER Proteome under Calcium Deficiency. Cell Rep 25, 1829-1840 e1826.
SEQUENCE No. (1, 2, 3, etc.); […] (e.g., Cells, Incubation, Reagent, etc.); VALUE and DESCRIPTION.
1; Reagent; 5 uL; 1000 SH-SY5Y cells per wells
3; Compound; 23 nL; Control inhibitor / compound library
5; Reagent; 100 nM; Thapsigargin
7; Reagent; 1 uL; 0.5x coelenterazine
8; Detection; Luminescence; ViewLux imaging system
NOTES (numbers refer to sequence above)
1; SH-SY5Y human neuroblastoma cells stably expressing GLuc-SERCaMP (SH-SY5Y-GLuc-ASARTDL) cells were seeded in 1,536 well white tissue culture treated plates (Corning, Cat# 7464) in DMEM-high glucose-sodium pyruvate (ThermoFisher Scientific, Cat #10569) supplemented with 10% bovine growth serum (Hyclone), 10 U/ml penicillin (Gibco), 10 ug/ml streptomycin (Gibco), and 20 mM HEPES.
2; Assay plates were incubated for 5 hour at 37C in a humidified incubator containing 5% CO2.
3; qHTS libraries (23 nl, final concentrations of 1.53 uM, 7.67 uM, 38.3 uM) or controls (neutral control: DMSO, positive control: dantrolene) were added using a Kalypsis pin-tool Robotic System equipped with 1536 pinheads.
4; Cells were then incubated for 16 hours at 37C, 5% CO2.
5; Thapsigargin was added at 100 nM to deplete ER calcium stores.
6; Cells were incubated for 4 hour (37 °C, 5% CO2)
7; Gaussia luciferase in the medium was measured by adding 1 ul of 0.5x coelenterazine (final concentration 0.07x) prepared in Gaussia Luciferase Glow Assay Buffer (Pierce), without addition of the Cell Lysis Buffer Reagent.
8; Luminescence was measured using a ViewLux […] CCD imaging system (Perkin Elmer) equipped with clear filters. […] The same controls were also used for the calculation of the Z' factor, a measure of assay quality control, as previously described (Zhang et al., 1999). […]
% is set by controls: 0 for no effect and ±100 for the full control effect; potency is the fitted concentration of half-maximal effect.

**Q.** For CN1CCN(c2ccc([N+](=O)[O-])c3no[n+]([O-])c23)CC1, which “activity change, negative = decrease” value is on record?
**A.** -9.86% (inactive)

**Q.** Which Potency does the source give for Nc1ccc(N=Nc2ccccc2)cc1 here?
**A.** 44.7 µM (active)

**Q.** For C[C@H]1CCCC=CC2C[C@H](O)C[C@@H]2[C@H](O)C=CC(=O)O1 (stereo partly specified), which “activity change, negative = decrease” value is on record?
**A.** -51.1% (inactive)

**Q.** With CNCCc1ccc(O)c(O)c1 as the compound, how does the Potency read?
**A.** 39.8 µM (active)

**Q.** With C/C=C(/C)C(=O)O[C@H]1C(C)=C2[C@H]([C@@H]1OC(=O)CCCCCCC)[C@@](C)(OC(C)=O)C[C@H](OC(=O)CCC)[C@@]1(O)[C@H]2OC(=O)[C@@]1(C)O as the compound, how does the Potency read?
**A.** inactive

**Q.** For Nc1c(Cl)c(Cl)c(Cl)c(Cl)c1Cl, which “activity change, negative = decrease” value is on record?
**A.** 13.6% [at 156 µM] (inactive)

**Q.** With Clc1ccc(C(c2ccc(Cl)cc2)n2cc[n+](CC(OCc3ccc(Cl)cc3Cl)c3ccc(Cl)cc3Cl)c2)cc1 (stereo unspecified) as the compound, how does the “activity change, negative = decrease” value read?
**A.** 54.6% (inactive)

**Q.** For O=[N+]([O-])c1c2ccccc2cc2ccccc12, which “activity change, negative = decrease” value is on record?
**A.** 10.1% [at 156 µM] (inactive)

**Q.** Which “activity change, negative = decrease” value does the source give for NC1CCc2cc(O)c(O)cc2C1 (stereo unspecified) here?
**A.** -6.22% [at 38.8 µM] (inactive)

**Q.** Which “activity change, negative = decrease” value does the source give for NCc1cc(=O)[nH]o1 here?
**A.** -11.5% (inactive)

**Q.** With CC=C(C)C(=O)O[C@H]1C(C)=C2[C@@H]3OC(=O)[C@@](C)(O)[C@@]3(O)[C@@H](OC(=O)CCC)C[C@](C)(OC(C)=O)[C@@H]2[C@@H]1OC(=O)CCCCCCC as the compound, how does the “activity change, negative = decrease” value read?
**A.** 12.7% (inactive)
